From PubChem
IDE exosite inh = displaces the probe from the exo-site of human IDE; P14735; z-score at 20 µM; AID 1259349; 17,000 tested, 6.3% active; purified IDE, FL-6b probe fluorescence polarization; stronger effect = lower value;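 active = z-score of -3 or lower, meaning strong loss of probe binding signal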;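 note: His-tagged human IDE residues 42-1019 made in E. coli with 30 nM FL-6b probe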
Target sequence (P14735 42-1019 limits assumed): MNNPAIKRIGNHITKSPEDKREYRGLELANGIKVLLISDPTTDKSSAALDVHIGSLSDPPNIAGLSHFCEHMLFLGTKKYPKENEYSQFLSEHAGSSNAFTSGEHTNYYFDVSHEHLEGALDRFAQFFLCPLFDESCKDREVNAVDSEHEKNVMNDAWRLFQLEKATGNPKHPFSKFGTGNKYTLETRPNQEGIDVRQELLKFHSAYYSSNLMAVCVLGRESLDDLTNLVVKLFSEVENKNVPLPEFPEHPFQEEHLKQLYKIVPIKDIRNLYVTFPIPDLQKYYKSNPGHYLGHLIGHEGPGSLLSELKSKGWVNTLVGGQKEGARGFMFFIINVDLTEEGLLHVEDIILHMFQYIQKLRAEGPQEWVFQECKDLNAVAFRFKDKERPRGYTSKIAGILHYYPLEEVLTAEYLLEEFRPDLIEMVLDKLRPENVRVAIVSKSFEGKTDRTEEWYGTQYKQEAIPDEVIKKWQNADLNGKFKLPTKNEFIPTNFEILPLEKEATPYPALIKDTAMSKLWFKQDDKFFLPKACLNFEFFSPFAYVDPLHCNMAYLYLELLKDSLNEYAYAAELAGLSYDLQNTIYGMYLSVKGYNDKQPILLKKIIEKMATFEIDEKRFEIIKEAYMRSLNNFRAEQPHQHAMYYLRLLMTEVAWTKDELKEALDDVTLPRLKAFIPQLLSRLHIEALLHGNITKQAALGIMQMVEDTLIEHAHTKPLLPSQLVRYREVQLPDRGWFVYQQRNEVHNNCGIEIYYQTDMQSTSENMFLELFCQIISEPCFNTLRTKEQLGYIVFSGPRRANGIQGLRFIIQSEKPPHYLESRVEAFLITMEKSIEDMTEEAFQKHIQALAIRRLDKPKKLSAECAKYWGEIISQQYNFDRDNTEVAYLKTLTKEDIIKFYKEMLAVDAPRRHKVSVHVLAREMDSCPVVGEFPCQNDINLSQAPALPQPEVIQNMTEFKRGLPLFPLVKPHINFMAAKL
Numbers stand for hits; i = inactive; ! = not active in a repeat. Many of the other results were omitted from the sample, so hits are more common in it than they were.

SMILES	IDE exosite inh
COCC(=O)N1[C@H](CNC(=O)c2ccccn2)[C@@H](c2ccccc2)[C@@H]1CO	i
O=C(NC[C@@H]1[C@H](c2ccccc2)[C@@H](CO)N1CC1CCCC1)c1cccnc1	i
C[C@@H]1CCCCO[C@@H](CN(C)Cc2ccncc2)[C@H](C)CN([C@@H](C)CO)C(=O)c2cc(NS(=O)(=O)c3ccc(Cl)cc3)ccc2O1	i
CO[C@@H](CN(C)S(=O)(=O)c1ccc(F)cc1)[C@@H](C)CN(Cc1ccccc1Cl)[C@H](C)CO	i
COc1ccc(C#Cc2ccc([C@H]3[C@H]4CN(C(=O)Nc5ccccc5)CCCCN4[C@H]3CO)cc2)cc1	i
CC(C)CC#Cc1ccc([C@H]2[C@@H](CO)N3C(=O)CN(C(=O)Nc4ccc(F)cc4)C[C@@H]23)cc1	i
CO[C@@H]1CN(C)C(=O)c2ccc(NS(=O)(=O)c3cccc(Cl)c3)cc2OC[C@@H](C)N(C(=O)Cc2cccnc2)C[C@H]1C	i
Cc1cccc(-c2ccc([C@@H]3[C@@H]4CN(C(=O)CN(C)C)C[C@H]3N4)cc2)c1	i
CO[C@H]1CN(C)C(=O)c2ccc(NC(=O)c3ccccc3F)cc2OC[C@@H](C)N(C)C[C@H]1C	i
O=C(c1ccncc1)N1CCCCN2[C@@H](CO)[C@H](c3ccc(C#Cc4ccccn4)cc3)[C@@H]2C1	i
Cc1ccccc1-c1ccc([C@H]2[C@H]3CN(C(=O)c4ccc(F)cc4)CC(=O)N3[C@H]2CO)cc1	-4.3
O=C(CN1CCOCC1)N1CCCCN2[C@H](CO)[C@@H](c3ccc(-c4ccccc4F)cc3)[C@@H]2C1	-3.6
CCC(=O)N1C[C@@H](O)COC[C@@H]2O[C@H](CC(=O)NC)CC[C@H]21	i
COc1ccc(C(=O)Nc2ccc3c(c2)C(=O)N(C)[C@H]2CC[C@H](CC(=O)NCC4CC4)O[C@H]2CO3)cc1	-3.58
C[C@@H]1CCCCO[C@@H](CN(C)S(=O)(=O)c2cn(C)cn2)[C@H](C)CN([C@H](C)CO)C(=O)c2cc(N(C)C)ccc2O1	i
O=C(NC1CCCC1)N1CCCCN2[C@H](CO)[C@@H](c3ccc(-c4cncnc4)cc3)[C@H]2C1	i
CO[C@@H](C(=O)N(C)C[C@H]1OCc2ccccc2-c2ccccc2C(=O)N([C@H](C)CO)C[C@H]1C)c1ccccc1	i
OC[C@@H]1[C@@H](c2ccc(/C=C/c3ccccc3)cc2)[C@@H]2CN(Cc3cccnc3)CCCCN12	i
COc1cccc(-c2ccc([C@H]3[C@H](CO)N4C(=O)CN(C(=O)c5cccnc5)C[C@@H]34)cc2)c1	i
CN1CCCCN2[C@H](CO)[C@H](c3ccc(Br)cc3)[C@@H]2C1	i
CN(C)C(=O)c1ccc(-c2ccc(C3[C@@H]4CN(C(=O)c5cnccn5)C[C@H]3N4)cc2)cc1 (some centres not stated)	i
CC(C)NC(=O)N1CC2(C1)[C@@H](c1ccccc1)[C@@H](CO)N2C(=O)C1CCOCC1	i
Cc1ccc(-c2ccc([C@@H]3[C@@H](CO)N4C(=O)CN(C(=O)NC(C)C)C[C@H]34)cc2)cc1	i
OC[C@@H]1[C@H](c2ccc(/C=C/c3ccccc3)cc2)[C@@H]2CN(Cc3cccnc3)CCCCN12	-5.2
COc1ccccc1-c1ccc(C2[C@@H]3CN(C(=O)c4cccnc4)C[C@H]2N3)cc1 (some centres not stated)	-13.8!
SMILES	IDE exosite inh
O=C(NC1CCCC1)N1CCCCN2[C@@H](CO)[C@H](c3ccc(/C=C/c4ccccc4)cc3)[C@@H]2C1	-14.8
CCS(=O)(=O)Nc1ccc2c(c1)C(=O)N(C)[C@@H]1CC[C@H](CC(=O)NCc3ccc(OC)cc3)O[C@H]1CO2	i
OC[C@@H]1[C@@H](c2ccc(/C=C/c3ccccc3)cc2)[C@H]2CN(Cc3cccnc3)CCCCN12	-5.22
N#C[C@H]1[C@@H](c2ccccc2C2=CCCC2)[C@@H](CO)N1C(=O)Cc1ccncc1	i
CN(C)CC(=O)N1CC(=O)N2[C@@H](CO)[C@H](c3ccc(-c4ccc(C#N)cc4)cc3)[C@@H]2C1	i
N#C[C@@H]1[C@H](c2ccccc2)[C@@H](CO)N1S(=O)(=O)c1ccc(F)cc1	i
O=C(Cc1ccccc1)N1CC(=O)N2[C@H](CO)[C@H](c3ccc(C#Cc4ccccc4)cc3)[C@H]2C1	i
COc1ccc(C#Cc2ccc([C@H]3[C@@H](CO)N4C(=O)CN(C(=O)c5ccc(F)cc5)C[C@@H]34)cc2)cc1	i
CS(=O)(=O)N1[C@H](CO)[C@@H](c2ccccc2)C12CN(C(=O)c1ccccc1F)C2	i
Cc1noc(C)c1S(=O)(=O)N(C)C[C@@H]1OCCCC[C@H](C)Oc2ccc(N(C)C)cc2C(=O)N([C@H](C)CO)C[C@H]1C	i
O=C(c1cccnc1)N1CCCCN2[C@H](CO)[C@@H](c3ccc(C#Cc4ccccn4)cc3)[C@@H]2C1	i
CO[C@H](CN(C)CC1CCOCC1)[C@@H](C)CN(C(=O)Nc1ccc(F)cc1)[C@@H](C)CO	i
O=C(CC1CC1)N1CC(=O)N2[C@H](C1)[C@H](c1ccc(C#Cc3cccc(F)c3)cc1)[C@@H]2CO	i
C/C=C/c1ccc([C@H]2[C@H]3CN(C(=O)Nc4ccc(OC)cc4)CC(=O)N3[C@H]2CO)cc1	-5.1
C[C@H]1CN([C@@H](C)CO)C(=O)c2cc(C3=CCCCC3)cnc2O[C@H]1CN(C)S(=O)(=O)c1cn(C)cn1	i
CS(=O)(=O)N1CC(=O)N2[C@H](C1)[C@@H](c1ccc(C#Cc3cccc(F)c3)cc1)[C@@H]2CO	i
C[C@@H]1CCCCO[C@H](CN(C)C(=O)NC2CCCCC2)[C@@H](C)CN([C@H](C)CO)C(=O)c2cc(N(C)C)ccc2O1	i
N#C[C@H]1[C@@H](c2ccc(C#Cc3ccccc3F)cc2)[C@@H](CO)N1C(=O)C1CCCCC1	i
O=C(NC1CCCC1)N1CCCCN2[C@H](C1)[C@@H](c1ccc(-c3cncnc3)cc1)[C@@H]2CO	i
O=C(c1cnccn1)N1CC(=O)N2[C@H](CO)[C@H](c3ccc(-c4ccccc4)cc3)[C@@H]2C1	i
C/C=C/c1ccc([C@@H]2[C@@H](CO)N3C(=O)CN(Cc4ccc(C)cc4)C[C@H]23)cc1	i
COc1ccc(-c2ccc([C@@H]3[C@@H](CO)N4C(=O)CN(C(=O)C5CCC5)C[C@H]34)cc2)cc1	i
COc1cccc(CN2CC3(CCN(S(C)(=O)=O)CC3)c3c(n(C)c4cc(OC)ccc34)[C@H]2CO)c1	i
O=C(c1cnccn1)N1CC(=O)N2[C@H](CO)[C@H](c3ccc(-c4ccc(F)cc4)cc3)[C@H]2C1	i
COCC(=O)N(C[C@H]1N[C@H](CO)[C@@H]1c1ccc(-c2ccccc2)cc1)C(C)C	i
SMILES	IDE exosite inh
O=C(Nc1ccc(F)cc1)N1CC(=O)N2[C@H](CO)[C@H](c3ccc(-c4ccccc4)cc3)[C@H]2C1	-5.5
CC(C)COC(=O)N(C)C[C@@H]1OCc2ccccc2-c2ccccc2C(=O)N([C@@H](C)CO)C[C@H]1C	i
COc1cccc(NC(=O)N2CC(=O)N3[C@H](C2)[C@@H](c2ccc(C#CC4CCCCC4)cc2)[C@@H]3CO)c1	i
O=C(c1cnccn1)N1CC(=O)N2[C@@H](CO)[C@@H](c3ccc(C#CCC4CCCC4)cc3)[C@@H]2C1	i
CO[C@@H]1CC[C@H]2CCOc3ccc(C#N)cc3C(=O)N(C)C[C@@H](c3ccccc3)CC(=O)N(C)C[C@@H]1O2	i
O=C(c1cnccn1)N1CC(=O)N2[C@@H](CO)[C@H](c3ccc(-c4ccccc4)cc3)[C@@H]2C1	-3.8
C[C@H](NC(=O)C[C@H]1C=C[C@H](NC(=O)c2cccnc2)[C@H](CO)O1)c1ccccc1	i
CCS(=O)(=O)N1CC(=O)N2[C@H](CO)[C@@H](c3ccc(-c4ccccc4)cc3)[C@H]2C1	i
